This passage reports composite z-score and z-score results from PubChem BioAssay.

Test [1] can be described thus: compounds binding Alexa647 anti-His antibody – biochemical, small-molecule microarray, 635 nm fluorescence, artefact control for SMM control protein annotation, primary screen (AID 1128).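 Further: score merges feature fluorescence with signal-to-noise for each printed compound spot.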 The settings on record: higher = more signal.
The test system of test [2] is Human papillomavirus type 1a E7 protein (residues 1-88). Description: HPV1a E7 small-molecule binders, primary screen, biochemical, small-molecule microarray, residues 1-88, 635 nm (AID 1129). Conditions: small-molecule microarray binding, fluorescence 635 nm; higher = more signal.
The target of test [3] is Focal adhesion kinase 1 (Homo sapiens) (UniProt Q05397). The test is described as follows: PTK2 protein binding on printed compound slides – biochemical, small-molecule microarray, 635/667 nm fluorescence, BSA, DTT, primary screen (AID 1130).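 Further: composite of spot emission at 667 nm and signal to noise over triplicate slides.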 The settings on record: 635 nm fluorescence, higher = more signal.
In test [4] the test system is Fibrinogen (Alexa647-labelled). Description: Alexa647-fibrinogen binding to printed small molecules – biochemical, small-molecule microarray, 635/667 nm fluorescence, artefact control for SMM control-protein annotation, profiling panel (AID 1131).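 Further: z-score merges 667 nm fluorescence with per-spot signal-to-noise over triplicate slides.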 The settings on record: fibrinogen-A647 binding fluorescence, higher = more signal.
Test [5] concerns the target Follistatin (Homo sapiens) (UniProt P19883). Description: FST protein binding to printed compounds – biochemical, small-molecule microarray, 635/667 nm fluorescence, primary screen (AID 1132). The settings on record: 635 nm fluorescence, higher = more signal.
The target in test [6] is Fibroblast growth factor 2 (Homo sapiens) (UniProt P09038). Description: basic fibroblast growth factor binding to printed compounds – biochemical, small-molecule microarray, 635/667 nm fluorescence, primary screen (AID 1133). The settings on record: FGF2, fluorescence 635/667, higher = more signal.
Test [7] in a line: JC-1 mitochondrial potential readout, lung cancer cells – cell-based, A549, JC-1 fluorescence, basal, 24 h, 100 nL, profiling panel (AID 1138).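 Further: A549 lung adenocarcinoma cells under basal conditions with no added stimulus; test concentration not given here.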 The settings on record: higher = more signal.
A further test relates to Lefty1. Description: Lefty1 protein binding to printed compounds – biochemical, small-molecule microarray, 635/667 nm fluorescence, primary screen (AID 1139). The settings on record: fluorescence 635/667, higher = more signal.
The subject of test [8] is wheat germ agglutinin (Triticum aestivum), Alexa647-labelled. The test is described as follows: Alexa647-WGA lectin binding to printed small molecules – biochemical, small-molecule microarray, 635/667 nm fluorescence, artefact control for SMM control-protein annotation, profiling panel (AID 1140).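 Further: score merges 667 nm feature emission with signal to noise over triplicate slides.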 Conditions: WGA-A647 binding, 635 nm fluorescence, higher = more signal.
In test [9] the target is Luciferin 4-monooxygenase (Photinus pyralis) (UniProt P08659). The test is described as follows: inhibition of purified Photinus pyralis luciferase – biochemical, luminescence, purified enzyme, 2006 set, primary screen (AID 1141).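 Further: cell-free assay with purified firefly luciferase at 100 ng per well in PBS; test concentration not given here.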 Conditions: purified firefly luciferase, SteadyGlo luminescence, 30 min; higher = more signal, called active from +8 up or from −8 down.

The source made the active and inactive calls.

Luciferin 4-monooxygenase (Photinus pyralis), sequence (P08659 whole entry, looked up): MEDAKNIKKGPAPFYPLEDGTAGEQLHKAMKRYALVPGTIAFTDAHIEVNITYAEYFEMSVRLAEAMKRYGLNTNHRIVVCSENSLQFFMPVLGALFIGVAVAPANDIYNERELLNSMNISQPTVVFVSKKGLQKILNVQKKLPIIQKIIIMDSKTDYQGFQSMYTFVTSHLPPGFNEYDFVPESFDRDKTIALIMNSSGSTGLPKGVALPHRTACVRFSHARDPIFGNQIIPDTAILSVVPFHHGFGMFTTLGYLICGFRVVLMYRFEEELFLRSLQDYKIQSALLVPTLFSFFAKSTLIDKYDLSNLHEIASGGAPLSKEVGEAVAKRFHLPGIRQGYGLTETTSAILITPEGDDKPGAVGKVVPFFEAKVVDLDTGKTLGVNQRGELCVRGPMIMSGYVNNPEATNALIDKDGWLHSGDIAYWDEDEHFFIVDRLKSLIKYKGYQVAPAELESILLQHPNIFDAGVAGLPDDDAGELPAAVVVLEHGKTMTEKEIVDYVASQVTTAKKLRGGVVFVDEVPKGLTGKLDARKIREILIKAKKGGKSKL
Fibroblast growth factor 2 (Homo sapiens), sequence (P09038 whole entry, looked up): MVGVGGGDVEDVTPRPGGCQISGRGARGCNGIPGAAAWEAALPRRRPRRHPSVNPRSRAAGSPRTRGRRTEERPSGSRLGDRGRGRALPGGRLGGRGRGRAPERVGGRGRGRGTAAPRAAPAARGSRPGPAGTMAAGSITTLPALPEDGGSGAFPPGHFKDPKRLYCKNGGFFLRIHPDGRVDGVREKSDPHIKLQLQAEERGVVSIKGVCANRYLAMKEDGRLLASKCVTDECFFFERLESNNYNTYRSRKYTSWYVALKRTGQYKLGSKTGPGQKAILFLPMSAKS
Follistatin (Homo sapiens), sequence (P19883 whole entry, looked up): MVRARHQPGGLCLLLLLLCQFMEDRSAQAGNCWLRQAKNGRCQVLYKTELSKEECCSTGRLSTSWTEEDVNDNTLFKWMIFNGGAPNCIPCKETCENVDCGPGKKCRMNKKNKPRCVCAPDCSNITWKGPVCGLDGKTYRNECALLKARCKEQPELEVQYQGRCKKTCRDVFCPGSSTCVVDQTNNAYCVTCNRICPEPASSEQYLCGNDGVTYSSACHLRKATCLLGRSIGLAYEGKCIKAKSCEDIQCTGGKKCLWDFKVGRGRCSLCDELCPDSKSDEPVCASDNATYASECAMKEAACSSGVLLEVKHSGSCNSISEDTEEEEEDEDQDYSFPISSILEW
Focal adhesion kinase 1 (Homo sapiens), sequence (Q05397 whole entry, looked up): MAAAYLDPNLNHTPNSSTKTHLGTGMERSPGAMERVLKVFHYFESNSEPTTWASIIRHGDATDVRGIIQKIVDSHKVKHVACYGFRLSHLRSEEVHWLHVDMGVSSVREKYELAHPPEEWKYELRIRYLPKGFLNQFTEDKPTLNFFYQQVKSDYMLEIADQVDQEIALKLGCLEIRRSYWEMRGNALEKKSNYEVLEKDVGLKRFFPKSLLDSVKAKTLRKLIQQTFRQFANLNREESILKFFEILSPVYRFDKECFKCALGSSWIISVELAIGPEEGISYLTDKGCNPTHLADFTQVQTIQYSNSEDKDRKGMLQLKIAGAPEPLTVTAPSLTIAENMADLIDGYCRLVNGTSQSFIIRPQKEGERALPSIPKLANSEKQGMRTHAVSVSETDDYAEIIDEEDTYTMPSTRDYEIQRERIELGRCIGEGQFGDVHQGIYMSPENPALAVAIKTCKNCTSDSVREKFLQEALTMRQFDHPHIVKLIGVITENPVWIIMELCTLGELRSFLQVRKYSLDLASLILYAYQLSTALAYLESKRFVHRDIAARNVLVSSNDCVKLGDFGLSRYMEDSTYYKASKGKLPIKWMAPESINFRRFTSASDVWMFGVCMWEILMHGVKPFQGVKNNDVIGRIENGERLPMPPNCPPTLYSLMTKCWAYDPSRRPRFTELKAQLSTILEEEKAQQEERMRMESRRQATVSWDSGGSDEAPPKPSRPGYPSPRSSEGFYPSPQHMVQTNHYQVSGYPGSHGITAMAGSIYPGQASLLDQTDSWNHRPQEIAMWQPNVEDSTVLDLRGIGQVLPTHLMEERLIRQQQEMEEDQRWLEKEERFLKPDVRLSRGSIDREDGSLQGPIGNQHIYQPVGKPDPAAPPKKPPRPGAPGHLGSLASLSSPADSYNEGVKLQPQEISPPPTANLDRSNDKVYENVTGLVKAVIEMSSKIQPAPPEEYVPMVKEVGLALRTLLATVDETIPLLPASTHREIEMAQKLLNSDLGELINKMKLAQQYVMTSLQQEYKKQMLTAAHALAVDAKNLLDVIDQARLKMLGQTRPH

Turning to `Cc1ccc(S(=O)(=O)OC[C@H]2CN3[C@H](c4ccc(Br)cc4)[C@@H](C)CC[C@H]3C(=O)O2)cc1`, the composite z-score is 0.924 in test [1]; 0.269 in test [2]; 0.0817 in test [3]; 0.596 in test [4]; 1.1 in [5]; 1.45 in test [6]. Moreover, the composite z-score in the test on Lefty1 was 0.198; in test [8], 0.11. Also, the results for the z-score in [7] and in test [9] were 1.78 and -0.849 (inactive), respectively.

For `C[n+]1ccc(-c2ccc(CO)cc2)cc1`, the composite z-score in test [1] is 0.658; in [2], -0.676; in test [3] it was -0.332; in [4], -0.168; in test [5] it was 1.55; in test [6] it was 1.35. For the same compound, the composite z-score came out at 1.61 in the test on Lefty1 and 1.48 in test [8]. The z-score in [7] was -0.666; in [9] it was -0.288 (inactive).

On to `C#CCCCON=C1C[C@@H](O)[C@@H](O)[C@@H]2[C@@H]3C(=O)N(CC)C(=O)[C@@H]3CC[C@@H]12`, for which the composite z-score in [1] is 0.399; in [2], 0.63; in [3] it was -0.229; in [4] it was 0.0609; in test [5] it was 0.759; in test [6], 0.672. The values for the composite z-score (in the test with Lefty1; in test [8]) were 0.289 and -0.0002, respectively. Further, the z-score in test [7] is -0.39; in test [9], 0.194 (inactive).

For `C#CCCCON=C1C[C@@H](O)[C@@H](O)[C@@H]2[C@@H]3C(=O)N(Cc4ccccc4)C(=O)[C@@H]3CC[C@@H]12`, the composite z-score in [1] was 0.309; in [2], -0.032; in [3], 0.0147; in test [4], -0.691; in [5], -0.0389; in test [6], 0.0054. Further, the composite z-score with Lefty1 turned out to be 0.19; in test [8], 0.249. Further, the results for the z-score in test [7] and in test [9] were 0.477 and 0.807 (inactive), respectively.

In the case of `O=C(NN=C1C[C@@H](O)[C@@H](O)[C@@H]2[C@@H]3C(=O)N(Cc4ccccc4)C(=O)[C@@H]3CC[C@@H]12)OCc1ccccc1`, the composite z-score was 0.298 in test [1]; -0.0375 in test [2]; -0.0741 in test [3]; 0.272 in test [4]; 0.165 in test [5]; 0.242 in test [6]. The composite z-score in the test on Lefty1 is 0.321; in [8] it was -0.148. Further, the z-score in [7] is 0.257; in test [9] it was 0.472 (inactive).

In the case of `C#CCCCON=C1C[C@@H](O)[C@@H](O)[C@@H]2[C@@H]3C(=O)N(C(C)(C)C)C(=O)[C@@H]3CC[C@@H]12`, the composite z-score is -0.331 in test [1]; -0.175 in test [2]; 0.324 in test [3]; 0.139 in [4]; -1.54 in [5]; -0.92 in test [6]. In addition, the composite z-score is -1.28 in the test on Lefty1 and 0.171 in test [8]. Moreover, the z-score is -0.289 in test [7] and 0.648 (inactive) in test [9].

For `CCOC(=O)NN=C1C[C@@H](O)[C@@H](O)[C@@H]2[C@@H]3C(=O)N(c4ccc(F)cc4F)C(=O)[C@@H]3CC[C@@H]12`, the composite z-score is 0.508 in [1]; 0.574 in test [2]; 0.252 in [3]; 0.331 in test [4]; 0.519 in [5]; 0.187 in test [6]. For the same compound, the composite z-score in the test on Lefty1 stood at 0.775; in test [8] it was 0.455. Also, the z-score in test [7] was -0.389; in test [9], 1.04 (inactive).

As for `CC(C)CON=C1C[C@@H](O)[C@@H](O)[C@@H]2[C@@H]3C(=O)N(c4cccc(Oc5ccccc5)c4)C(=O)[C@@H]3CC[C@@H]12`, the composite z-score in test [1] came to 0.89; in test [2], 0.762; in test [3] it was 0.0599; in test [4], 1.02; in test [5] it was 0.266; in [6], 0.314. Moreover, the composite z-score in the test on Lefty1 was 0.13; in [8], 0.561. Besides, the z-score in [7] was -0.289; in test [9] it was -0.172 (inactive).

As for `CC(C)CCN1CCc2nc(COc3ccccc3)c3c(c2C1)CO[C@@H](C)C3`, the composite z-score in test [1] is 0.683; in [2], 0.132; in test [3], 0.233; in test [4] it was 0.602; in test [5], 0.0413; in test [6], -0.0961. Further, the composite z-score came out at 0.0377 in the test with Lefty1 and 0.451 in [8]. Also, the results for the z-score in test [7] and in [9] were 1.71 and -0.781 (inactive), respectively.

Consider `CCOC(=O)[C@H](CC(C)C)NC(=O)CCC1CC(OC(=O)NCc2ccc3c(c2)OCO3)CC2(CCCC(COC(=O)NCCCN3CCCC3=O)O2)O1` (stereo not given in full), for which the composite z-score in test [1] is 0.581; in test [2], 1.15; in [3], 0.115; in [4], 0.741; in [5] it was 0.476; in [6], 1.12. In addition, the composite z-score with Lefty1 was 0.803; in test [8], 0.911. For the same compound, the values for the z-score in [7] and in test [9] were 1.26 and 0.0579 (inactive), respectively.

Regarding `CO[C@H]1COC(=O)[C@@H](Cc2ccccc2)NC(=O)[C@@H](C)COC(=O)CCC[C@@H]1C`, the composite z-score was 4.12 in test [1]; -0.666 in test [2]; 0.0469 in test [3]; -0.179 in [4]; 0.2 in test [5]; 0.241 in test [6]. For the same compound, the composite z-score was 0.534 with Lefty1 and -0.29 in test [8]. For the same compound, the z-score in [7] is -0.946; in test [9] it was 0.643 (inactive).

In the case of `CO[C@@H]1COC(=O)CC=C[C@@H](C)[C@H](OC)COC(=O)[C@@H](C)COC(=O)CC=C[C@H]1C`, the composite z-score in test [1] is -0.227; in [2], -1.38; in test [3], -0.482; in test [4], -1.39; in test [5], 1.18; in [6] it was 0.867. In addition, the figures for the composite z-score (in the test with Lefty1; in [8]) were 1.24 and -0.839, respectively. Also, the z-score was 1.2 in [7] and -0.798 (inactive) in [9].

`CCC=CCCC(OC(=O)c1ccc(Br)cc1)C1=CCCCC1=O` (stereo not given): the composite z-score in test [1] was 0.164; in test [2], 1.17; in [3], 0.408; in test [4], -0.997; in test [5], 1.11; in [6], 0.584. Also, the figures for the composite z-score (with Lefty1; in test [8]) were 0.876 and 0.485, respectively. Moreover, the z-score in [7] was -0.158; in test [9], 0.0771 (inactive).

Consider `CCO[C@H](c1cc(OC)cc([N+](=O)[O-])c1OC)[C@H](C)C=CCC(=O)OC`, for which the composite z-score was 0.051 in [1]; -0.467 in test [2]; -0.361 in [3]; -0.364 in test [4]; 0.66 in test [5]; 0.479 in [6]. Moreover, the composite z-score in the test with Lefty1 is 0.747; in test [8] it was 0.0356. In addition, the figures for the z-score in [7] and in test [9] were 0.347 and -0.734 (inactive), respectively.
